# Results with a measured potency or affinity are listed apart.
# Test system: Klebsiella pneumoniae
# Settings: Concentration 32 ug.mL-1; ASSAY_TEST Inhibition of Bacterial Growth; detection method Absorption (OD600); MEDIA CAMHB; plate type 384well; NBS; CORNING #3640; time 18 hr
row,Compound,Inhibition
1,c1ccc2nc3c4cccnc4c4ncccc4c3nc2c1,2.4%
2,COC(=O)c1ccc(S)cc1,-1.57%
3,CC(=O)c1cc(C(C)=O)cc(C(C)=O)c1,7.55%
4,CC(=NN)c1cc(/C(C)=N/N)cc(/C(C)=N/N)c1,4.02%

# Test system: Candida albicans
# Settings: 32 ug/mL
row,Compound,Inhibition
1,c1ccc2nc3c4cccnc4c4ncccc4c3nc2c1,9.1%
2,COC(=O)c1ccc(S)cc1,2.97%
3,CC(=O)c1cc(C(C)=O)cc(C(C)=O)c1,2.92%
4,CC(=NN)c1cc(/C(C)=N/N)cc(/C(C)=N/N)c1,5.62%

# Test system: Cryptococcus neoformans
# Settings: Concentration 32 ug.mL-1; ASSAY_TEST Inhibition of Fungal Growth; detection method Resazurin; Absorption (OD600-OD570); plate type 384well; NBS; CORNING #3640
row,Compound,Inhibition
1,c1ccc2nc3c4cccnc4c4ncccc4c3nc2c1,-49.42%
2,COC(=O)c1ccc(S)cc1,-49.69%
3,CC(=O)c1cc(C(C)=O)cc(C(C)=O)c1,-57.45%
4,CC(=NN)c1cc(/C(C)=N/N)cc(/C(C)=N/N)c1,-41.95%
